# Measurements taken from PubChem BioAssay (Tox21).
# Where “and” joins values, the source holds several entries; their conditions need not be identical. Identical values can stand only once. Inconclusive results are not listed. Calls of active or inactive are those of the source. Calls follow the shape of the dose curve; as a rule, active = well fitted cell-killing curve with a large enough effect in the repeat runs; inconclusive = weak or mixed curves; inactive = flat fitted curve, though single readings scatter.
# Assay: qHTS assay to identify small molecule antagonists of the estrogen related receptor (ERR) signaling pathway from Tox21 library - cell viability counter screen (AID 1224834); also: nearly all actives have a fitted effect of over 30% in size
# Conditions: ERR reporter cells viability, CellTiter-Fluor, 17.5 h; series mostly up to 92.4 µM
# How it was run: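 Cytotoxicity of test substances is gauged in the same ERR cells used for the antagonist screen, after 17.5 h of compound treatment at 37 C, by CellTiter-Fluor fluorescence measured after 30 min.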
# Potency is read from the fitted curve at half-maximal effect.
row,Compound,Potency
1,CSc1cnc(C)cn1,inactive
2,CC(C)(C)NC(=O)[C@@H]1C[C@@H]2CCCC[C@@H]2CN1C[C@@H](O)[C@H](Cc1ccccc1)NC(=O)[C@H](CC(N)=O)NC(=O)c1ccc2ccccc2n1,24.7 µM (active)
3,C=C(C)C(=O)OCC[N+](C)(C)C,inactive
4,Oc1cccc(-c2c3nc(c(-c4cccc(O)c4)c4ccc([nH]4)c(-c4cccc(O)c4)c4nc(c(-c5cccc(O)c5)c5ccc2[nH]5)CC4)C=C3)c1,10.6 µM (active)
5,Oc1ccc(C2(c3ccc(O)cc3)CC3CC2C2CCCC32)cc1 (centres undefined),58.7 µM (active)
6,Cc1cc2c(cc1C(F)(F)F)N(C(=O)Nc1ccc(Oc3cccnc3C)nc1)CC2,15.6 µM (active)
7,CC[C@H]1O[C@]2(CC[C@@H]1C)C[C@@H]1C[C@@H](C/C=C(\C)C[C@@H](C)/C=C/C=C3\CO[C@@H]4[C@H](O)C(C)=C[C@@H](C(=O)O1)[C@]34O)O2,60.6 µM (active)
8,O=C(Nc1cccc([N+](=O)[O-])c1)c1cc2ccccc2cc1O,4.33 µM (active)
9,[Cl][Au]([Cl])[Cl],27.3 µM (active)
10,O=C1CCCCCN1SSN1CCCCCC1=O,inactive
11,Clc1ccccc1C(c1ccccc1)(c1ccccc1)n1ccnc1,27.3 µM (active) and 11.9 µM (active)
12,CN1CCN(CCC(=O)N2c3ccccc3Sc3ccc(C(F)(F)F)cc32)CC1,29.8 µM (active)
13,CCCCCCCC/C=C\CCCCCCCCOCCO,35.5 µM (active)
14,CC1=C(C(=O)OC(C)C)C(c2cccc([N+](=O)[O-])c2)C(C(=O)OC2CN(C(c3ccccc3)c3ccccc3)C2)=C(N)N1 (centres undefined),29.8 µM (active)
15,Nc1ccccc1O,60.3 µM (active)
16,Fc1ccc(C(c2ccc(F)cc2)N2CCN(C/C=C/c3ccccc3)CC2)cc1,26.6 µM (active)
17,Nc1ccc(N)c2ccccc12,30.6 µM (active)
18,Oc1c(Cl)cc(Cl)c2cccnc12,13.3 µM (active)
19,O=c1c(-c2ccccc2)c1-c1ccccc1,8.41 µM (active)
20,CC(C)(C)C1CCC(CC2=C(O)c3ccccc3C(=O)C2=O)CC1 (centres undefined),inactive
21,N/C(=N\N=C\c1ccc(Cl)cc1)N/N=C/c1ccc(Cl)cc1,33.5 µM (active)
22,CCCCCCCCCCCCCCCCCC[N+](C)(C)Cc1ccccc1,49 µM (active)
23,CCC(Cl)C(Cl)C(Cl)CC(Cl)C(Cl)C(C)Cl (centres undefined),inactive
24,CCCCN(CCCC)C(=O)N(CCCC)CCCC,inactive
